# Compound activity from PubChem.
# A selection: hits, their analogues and other compounds. The true share with any hit is near 3.4%.
# FBW7 act – FBW7 E3 ligase activators, primary screen, biochemical, AlphaScreen, human; AID 1259310, 2017; normalized activity (activation), % at 26.1 µM; F-box/WD repeat-containing protein 7 (Homo sapiens), Q969H0; 650,000 tested, 0.13% active; AlphaScreen FBW7–phospho-cyclin E peptide binding, activator screen; in the data active = normalized activity above about 1.9%;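 note: purified mutant Fbw7 with reduced substrate affinity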
# TEAD-YAP inh – TEAD-YAP interaction inhibition, primary screen, TEAD-YAP interaction inhibitor project, luminescence, HEK-TIYL cells; TEAD-Gal4/YAP UAS-luciferase luminescence; inhibition, % at 9.12 µM; 640,000 tested, 1.4% active; in the data active = inhibition above about 32%
# GPR151 ag – activators of human GPR151, primary screen, cell-based, PathHunter beta-arrestin, luminescence. G-protein coupled receptor 151 (Homo sapiens), Q8TDV0. PathHunter beta-arrestin GPR151 cells. activation, % at 11.2 µM. 650,000 tested, 1% active; in the data active = activation above about 4.9%
# MITF primary – MITF inhibitors, primary screen, biochemical, AlphaScreen, human. Microphthalmia-associated transcription factor (Homo sapiens), O75030. AlphaScreen MITF homodimerization, bead proximity signal. inhibition, % at 2.6 µM. 650,000 tested, 0.91% active; in the data active = inhibition above about 50%
# A number is an active result; – = inactive; ! = not confirmed by another sample.
SMILES,FBW7 act,TEAD-YAP inh,GPR151 ag,MITF primary
O=S(=O)(/C=C/c1ccccc1)N1CCN(C/C=C/c2ccccc2)CC1,–,–,–,–
Cc1csc(NC(=O)CN2CCC(c3ccncc3)CC2)n1,–,45,–,–
COc1ccc(CNC(=O)C2CCN(C(=O)Nc3ccc(C)cc3)CC2)cc1,–,–,–,–
COc1ccc(COn2ccc3ccc(S(C)(=O)=O)cc32)cc1,–,42.3,–,–
N#CC1=C(N)Oc2ccc3ccccc3c2C1c1cccc(F)c1 (configuration not stated),–,56,–,–
CCc1ncn(-c2ccc(Nc3nccc(-c4cccc(N5CCOCC5)c4)n3)cc2)n1,–,45.7,–,–
Cc1ccc2nc(-c3ccc(NC(=O)c4cccnc4)cc3)sc2c1,–,–,–,–
C=CCNc1nc2c(c(=O)n(C)c(=O)n2C)n1CCCCCC,–,46.9,–,–
COCCNc1ccc2ncc(-c3cccc(NS(C)(=O)=O)c3)n2n1,–,42.5,–,–
Cc1ccc(N2CCn3c2nc2c3c(=O)[nH]c(=O)n2C)c(C)c1,–,–,–,–
O=[N+]([O-])c1ccccc1/C=C/C=N/n1cnnc1,–,–,–,–
O=C1c2c(O)cc(O)cc2O[C@H](c2ccc(O)c(O)c2)[C@@H]1O,–,–,–,–
FC(F)(F)c1cccc(-c2[nH]ncc2-c2ccncc2)c1,–,–,–,–
CCCNC(=O)C1CCN(c2ccc(Cl)nn2)CC1,–,–,–,–
COc1cc(C2CC(c3cc(Cl)ccc3O)=NN2)ccc1O (configuration not stated),–,–,–,–
NNC(=O)/C(=C/c1cccs1)NC(=O)c1ccccc1Cl,–,42,–,–
CCOc1ccc(NC(=O)c2c(NCc3cccc(OC)c3OC)sc3c2CCCC3)cc1,–,–,–,–
COc1ccccc1-n1c(SCC(=O)Nc2nccs2)nnc1-c1ccncc1,–,62,–,–
COc1cc2cc(C#N)c(SCC(=O)N3CCc4ccccc43)nc2cc1OC,–,–,–,–
CCc1nn(Cc2ccncc2)c(=O)c2cc3sc(C)cc3n12,–,–,–,–
COc1cc(OC)c(-c2nc(-c3ccccc3)c(-c3ccccc3)[nH]2)cc1OC,–,–,–,–
CCCOc1ccc(C2=[N+]([O-])C3(CCCCC3=O)N(O)C2(C)C)cc1 (configuration not stated),–,54.9,–,–
O=c1nc(N/N=C/c2ccccc2Cl)cn[nH]1,–,–,–,–
COC(=O)C1=C(C)NC2=C(C(=O)CC(c3ccccc3)C2)C1c1cc(OC)ccc1OC (configuration not stated),–,33,–,–
CC(=O)c1cccc(NC(=O)CCl)c1,–,99,–,–
SMILES,FBW7 act,TEAD-YAP inh,GPR151 ag,MITF primary
O=C1CCCN1CCCNc1nc(Nc2ccccc2)c2ncn(C3CCCCC3)c2n1,–,64.3,–,–
COc1cc2c(cc1OC)C(c1cccs1)N(C(=O)c1cccnc1)CC2 (configuration not stated),–,46,–,–
C/C(=N\Nc1ncc(Cl)cc1Cl)c1ccccn1,–,82,–,–
COc1ccc(CNC(=O)N2CCC(c3nnc(C(C)C)o3)CC2)cc1OC,2.5,–,–,–
Cn1c(SCc2ccccc2)nnc1C1CCCN1C(=O)Cc1ccccn1 (configuration not stated),–,–,–,–
CC(C)C(=O)N1CCC[C@@H](Cn2nc(-c3cccs3)ccc2=O)C1,–,69,–,–
O=C(NCc1ccccc1)N1CCN(c2nc(-c3ccc(F)cc3)cs2)CC1,–,–,–,–
COc1ccc(CCNc2nc(-c3ccc(C(=O)NC4CC4)cc3)nc3c2ncn3-c2ccccc2)cc1,–,–,–,–
Oc1oc(-c2ccccc2Br)nc1C=Nc1ccccc1I,–,–,–,–
O=C(COc1ccccc1)N1c2ccccc2Sc2ccccc21,–,62,–,–
COc1cccc(-c2cc3nc(C4CCCNC4)cc(N)n3n2)c1 (configuration not stated),–,37,–,–
O=C(N/N=C/c1cccc([N+](=O)[O-])c1O)c1cccs1,–,–,–,73
CC(=O)Nc1ccc(-c2cnc3cccc(-c4cccnc4)c3c2)cc1,–,–,–,–
O=C(Nc1cccc(O)c1)c1ccccc1,–,48,–,–
COc1ccc(-c2coc3cc(O)ccc3c2=O)cc1,–,53!,–,–
COc1ccc(CSc2nnc(-c3cnccn3)n2C)cc1,–,–,–,–
COCCCN1C(=O)CC(CC(=O)NCc2ccc(C)cc2)(c2ccccc2C)C1=O (configuration not stated),–,–,–,–
CC1=C(C(=O)OC2CCCCC2)C(c2cccc([N+](=O)[O-])c2)C2=C(CC(C)(C)CC2=O)N1 (configuration not stated),–,–,–,–
FC(F)(F)c1ccc(Cn2cnc3c(NC4CCN(Cc5ccccc5)CC4)nc(Nc4ccccc4)nc32)cc1,–,–,–,–
CC(C)Oc1ccc(C(=O)Nc2nnc(-c3ccccn3)o2)cc1,–,36,–,–
Brc1cccc(CSc2nnnn2-c2ccccc2)c1,–,–,–,–
CS(=O)(=O)c1cc(C#N)c(N2CCNCC2)nc1-c1ccc(Cl)cc1,–,–,–,–
CC(=O)N1CCN(S(=O)(=O)c2ccc(S(=O)(=O)N3CCC(C)CC3)cc2)CC1,–,–,–,–
CCCS(=O)(=O)N1CCN(Cc2ccc(OC)cc2OC)CC1,–,–,–,–
CCCC(=O)NC(c1ccccc1)c1cc([N+](=O)[O-])c2cccnc2c1O (configuration not stated),–,–,–,76
SMILES,FBW7 act,TEAD-YAP inh,GPR151 ag,MITF primary
N#CC1=C(N)Oc2n[nH]c(-c3cccs3)c2C1c1ccc(C(F)(F)F)cc1 (configuration not stated),–,–,–,–
COc1ccc(C(=O)Nn2c(SCC(=O)NCCc3ccc(OC)c(OC)c3)nc3ccccc3c2=O)cc1,–,78,–,–
CCCCS(=O)(=O)c1sc2nc(-c3cccs3)cc(-c3ccccc3)c2c1N,–,–,–,–
Cc1cc([N+](=O)[O-])ccc1N1C(=O)/C(=C/c2ccc(-c3ccc(Cl)c(Cl)c3)o2)C=C1c1ccccc1,–,–,–,–
NNc1ccc(Cc2cccc(Cl)c2)nn1,–,–,–,–
O=c1cc(-c2ccccc2)oc2cc(O)ccc12,–,51!,–,–
COc1ccc(CC(=O)Nc2c3c(nn2C(C)(C)C)CSC3)cc1,–,–,–,–
CCn1c(=O)c(C(=O)NNC(=O)c2ccccc2[N+](=O)[O-])c(O)c2ccccc21,–,–,–,–
